From PubChem BioAssay (NCATS)
Inconclusive results are not listed. Active and inactive are the calls of the source. Unless noted, the call rests on the fitted dose curve; in most records, active means well fitted inhibition curve with a large enough effect; inconclusive means small, poorly fitted or top-dose-only effect; inactive means no such curve, though single readings can be large or run the other way.

What was measured:
[1] = qHTS profiling of the MIPE4 collection as inhibitors of Plasmodium falciparum (HB3) proliferation (AID 743347; call rule not given here;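 further: plate controls were DMSO vehicle wells for no effect and artemisinin wells for full effect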); settings: P. falciparum HB3 in erythrocytes, SYBR Green DNA, 72 h; at 28.5 µM (top of the series) unless noted
How it was run: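 Erythrocytes infected with P. falciparum (0.3% parasitemia, 2.5% hematocrit) incubated with compounds 72 h at 37 C, 5% CO2. Lysis with saponin/Triton buffer containing SYBR Green I, overnight at room temperature in the dark; DNA fluorescence (485/535 nm) normalised to 0.29 uM artemisinin and DMSO.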

[2] = High-throughput drug toxicity screening in the BPDCN cell line Gen2.2 (AID 1224824; call rule not given here;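 further: cells exposed to compounds for 48 h before reading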); settings: Gen2.2 BPDCN cells; at 45.8 µM (top of the series) unless noted
How it was run: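 Gen2.2 cells, 500 per well in phenol red-free RPMI with 10% FBS, exposed to compounds 48 h at 37 C, 5% CO2; viability by CellTiter-Glo luminescence. Percent activity scaled to DMSO (100%) and 9.2 uM bortezomib final (0%).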

[3] = High-throughput drug toxicity screening in the BPDCN cell line Cal-1 (AID 1224825; call rule not given here); settings: Cal-1 BPDCN cell viability, qHTS; at 45.8 µM (top of the series) unless noted
How it was run: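 Cal-1 cells, 500 per well in phenol-red-free RPMI with 10% FBS, exposed to compounds for 48 hours at 37C, 5% CO2. Viability read by CellTiter-Glo luminescence; percent activity normalized to DMSO (100%) and 9.2 uM bortezomib final (0%).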

[4] = qHTS assay for measurement of the activity of small molecule inhibitors on Zika virus induced Caspase-3 activity in human astrocytoma cells (AID 1224859);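 further: plate controls were ZIKV-infected untreated cells for no effect and uninfected cells for full effect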
How it was run: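 Caspase activation in ZIKV-infected SNB-19 cells (2 FFU/cell, 6 h) measured by Caspase-Glo 3/7 luminescence after 30 min RT; compound pre-incubated 1 h; normalised to uninfected and infected controls.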

[5] = qHTS Screen of the MIPE 4.0 Collection Against Ewings Sarcoma (RDES) (AID 1259252); further: nearly all actives have a fitted effect of over 35% in size; further: potency means the concentration at half of the fitted maximal effect
How it was run: (§1)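 Log-phase cells in RPMI with 5% FBS attached for 4 h, then received compounds as a titration for 48 h at 37C, 5% CO2. Viability was read by CellTiter-Glo luminescence and normalized to DMSO and no-cell wells.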

[6] = qHTS Screen of the MIPE 4.0 Collection Against Ewings Sarcoma (TC71) (AID 1259253); further: nearly all actives have a fitted effect of over 40% in size; further: potency means the concentration at half of the fitted maximal effect
How it was run: as §1

[7] = qHTS Screen of the MIPE 4.0 Collection Against Ewings Sarcoma (EW8) (AID 1259255); further: nearly all actives have a fitted effect of over 35% in size; further: potency means the concentration at half of the fitted maximal effect;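 on viability: 100% = DMSO-treated cells and 0% = medium-only wells without cells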
How it was run: as §1

[8] = qHTS Screen of the MIPE 4.0 Collection Against Ewings Sarcoma (TC32) (AID 1259256); further: nearly all actives have a fitted effect of over 45% in size; further: potency means the concentration at half of the fitted maximal effect
How it was run: as §1

[9] = qHTS assay for measurement of the activity of small molecule inhibitors on Zika virus induced Caspase-3 activity in human iPSC derived neural progenitor cells (hNPCs) (AID 1224857); further: % of control where 0% means no effect; nearly all actives have a fitted effect of over 65% in size
How it was run: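 Zika virus (2 FFU/cell) infection of human iPSC-derived NPCs, 6 h, following 1 h compound preincubation. Read-out: Caspase-Glo 3/7 luminescence.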

[10] = P-glycoprotein substrates identified in KB-3-1 adenocarcinoma cell line, qHTS therapeutic library screen (AID 1346986); further: nearly all actives have a fitted effect of over 60% in size;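 further: potency means the concentration at half of the fitted maximal effect; potency is for cytotoxicity meaning loss of cell viability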
How it was run: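 Compounds were tested in dose-response against KB-3-1 and KB-8-5-11 cells at 37 degree C for 72 h, and viability was measured by luminescence. AC50 values came from curve fitting with class-based activity calls.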

SMILES	growth, % of control [1] [%]	cell viability, % of control (lower = more cytotoxic) [2] [%]	viability (% of control) [3] [%]	Potency [4]	Potency [5]	Potency [6]	Potency [7]	Potency [8]	Potency [9]	Potency [10]
Cc1cc(O)c2c(c1)C(=O)c1cccc(O)c1C2=O	110	99.4	94.6	inactive	inactive	inactive	inactive	inactive	–	–
Cn1cc(-c2ccc3ncc(Cc4ccc5ncccc5c4)n3n2)cn1	13.9	45.5	35.3	inactive	inactive	inactive	inactive	inactive	–	–
COC(=O)C1C2CC3c4[nH]c5cc(OC)ccc5c4CCN3CC2CC(OC(=O)c2cc(OC)c(OC)c(OC)c2)C1OC (centres undefined)	9.05	120	78.7	inactive	2.64 µM (active)	2.64 µM (active)	–	2.35 µM (active)	–	–
COc1cc([C@@H]2c3cc4c(cc3[C@H](O)[C@H]3COC(=O)[C@@H]23)OCO4)cc(OC)c1OC	–	21.3	11.1	inactive	0.0743 µM (active)	0.187 µM (active)	0.105 µM (active)	–	–	–
O=C1NC(O)CCN1[C@@H]1O[C@H](CO)[C@H](O)[C@H]1O (some centres undefined)	59.2	105	115	inactive	inactive	inactive	inactive	–	–	–
O=C(O)CCCCCC(=O)NN=C1CCCC1	101	141	105	–	inactive	inactive	inactive	inactive	inactive	–
CN(C)CC[C@H](c1ccc(Cl)cc1)c1ccccn1	95.2	120	98.4	–	inactive	inactive	inactive	–	inactive	–
CC(C)NC[C@@H](C(=O)N1CCN(c2ncnc3c2[C@H](C)C[C@H]3O)CC1)c1ccc(Cl)cc1	2.94	1.71	1.88	inactive	4.69 µM (active)	11.8 µM (active)	1.66 µM (active)	2.64 µM (active)	–	–
Cc1coc2c1C(=O)C(=O)c1c-2ccc2c(C)cccc12	3.19	45.1	93.8	–	inactive	11.8 µM (active)	inactive	inactive	–	inactive
C[C@]12CCC(=O)C=C1[C@@H]1CC1[C@H]1[C@H]3[C@@H]4C[C@H]4[C@@]4(CCC(=O)O4)[C@@]3(C)CC[C@H]12 (some centres undefined)	71.4	75.3	92.9	inactive	inactive	inactive	inactive	inactive	–	–
OC[C@H]1OC(O)C[C@@H](O)[C@H]1O (some centres undefined)	86.6	118	115	–	inactive	inactive	inactive	inactive	–	–
C[C@@H](Cc1cc2c(c(C(N)=O)c1)N(CCCO)CC2)NCCOc1ccccc1OCC(F)(F)F	85.9	183	97.3	inactive	inactive	inactive	inactive	inactive	–	–
c1cc(N[C@@H]2CCNC2)nc(-c2cnc3ccc(-c4cn[nH]c4)cn23)c1	3.77	3.68	3.36	inactive	16.6 µM (active)	26.4 µM (active)	16.6 µM (active)	23.5 µM (active)	–	–
Cc1ccccc1C(=O)Nc1ccc(C(=O)N2CCCC(O)c3cc(Cl)ccc32)c(C)c1 (centres undefined)	24.6	129	104	–	inactive	inactive	inactive	inactive	–	inactive
CCCCCCCCc1ccc(CCC(N)(CO)CO)cc1	4.09	4.54	3.28	inactive	23.5 µM (active)	20.9 µM (active)	20.9 µM (active)	18.7 µM (active)	–	–
Cc1noc(-c2ccc(CSCCC(=O)O)cc2)c1NC(=O)OC(C)c1ccccc1Cl (centres undefined)	61.1	157	103	inactive	inactive	inactive	inactive	inactive	–	inactive
O=c1c(O)c(-c2ccc(O)c(O)c2)oc2cc(O)ccc12	8.07	9.57	–	inactive	14.8 µM (active)	18.7 µM (active)	16.6 µM (active)	20.9 µM (active)	inactive	–
Cc1cn([C@@H]2O[C@H](CO)[C@@H](O)[C@H]2F)c(=O)[nH]c1=O	323	189	–	inactive	inactive	inactive	inactive	inactive	inactive	inactive
CCCCCCCCCCCCc1ccc(S(=O)(=O)Nc2nncs2)cc1	117	86	–	–	inactive	inactive	inactive	inactive	–	inactive
C=CC(=O)Nc1ccc2ncnc(Nc3ccc(OCc4cccc(F)c4)c(Cl)c3)c2c1	5.29	13	–	inactive	0.148 µM (active)	1.18 µM (active)	–	0.833 µM (active)	inactive	–
CC(Cc1ccc(O)c(O)c1)(NN)C(=O)O (centres undefined)	54.9	108	–	inactive	inactive	inactive	inactive	23.5 µM (active)	–	–
O=C(O)c1ccc(Nc2ncc3c(n2)-c2ccc(Cl)cc2C(c2c(F)cccc2F)=NC3)cc1	52.9	41.7	–	inactive	1.05 µM (active)	0.833 µM (active)	0.296 µM (active)	0.59 µM (active)	–	0.82 µM (active)
